Assay results: PubChem BioAssay (NCI)
About 83,000 compounds went through this panel and 20% of them were active in at least one assay; those are over-represented in the sample as a whole.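 Cell lines were cultured in 96-well plates, exposed to a single compound concentration, and assessed for percent growth 48 hours later.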 A number with no mark means an inactive call. The source made the active and inactive calls. How the source made its calls: active means growth percent below 10; inactive means the rest.

Each compound was assayed on MDA-MB-468 breast (assay: NCI-60 one-dose screen, 48 h (100 = growth as untreated, 0 = no growth, -100 = all killed)). Details: 10 µM unless noted.

| SMILES | growth |
| --- | --- |
| COc1ccc2nc3cc(Cl)ccc3c(Nc3ccc(N(C)C)cc3)c2c1 | 73.7% |
| CCC[CH2][Sn]1([CH2]CCC)[O]C2C(CO)OC(n3ccc(N)nc3=O)C2[O]1 (configuration not stated) | -82.9% (active) |
| COC(=O)[C@H](Cc1cnc[nH]1)NC(=O)[C@@H](NC(=O)Nc1cc(C(F)(F)F)cc(C(F)(F)F)c1)C(C)C | -60.9% [100 µM] (active) |
| COC(=O)[C@]12CC[C@@H](C)[C@H](C)[C@@H]1C1=CC[C@@H]3[C@@]4(C)C(C=O)=C[C@@](C)(COC(=O)c5ccco5)C4=CC[C@@]3(C)[C@]1(C)CC2 | 5.01% (active) |
| COc1ccc(-c2nc3sccn3c2-c2ccnc(NCCCNS(=O)(=O)c3ccc4ccccc4c3)n2)cc1 | 71.1% |
| CC1(O)CCCCC1O (configuration not stated) | 108% |
| CCN(CC)c1ccc2cc(C(Nc3ccc(Br)c(C(F)(F)F)c3)c3nnnn3C(C)(C)C)c(=O)oc2c1 (configuration not stated) | 118% |
| COc1cc(/C=C2\SC(=S)N(/C=C/c3nc4ccccc4[nH]c3=O)C2=O)cc(OC)c1OC | 81.2% |
| Cn1c(C#N)ccc1-c1ccc(F)c(NC(=O)c2ccc(F)cc2)c1 | 35.6% |
| CCOC(=O)c1c(NC(=O)c2cccc(C(F)(F)F)c2)sc2c1CCC(=O)C2 | -9.5% (active) |
| COc1ccc2c(c1)c(-c1nc(-c3cn(C)c4ncccc34)cs1)cn2CCCN1CCCCC1 | 70.9% |
| Cn1cc(-c2cc3ncnc(Nc4ccc(CC(=O)Nc5nc(C(C)(C)C)cs5)cc4)c3s2)cn1 | 31.2% |
